PubChem BioAssay AID504327 (National Center for Advancing Translational Sciences (NCATS), 2011)
Where “and” joins values, the source holds several entries; their conditions need not be identical. Identical values can stand only once. Out of some 390,000 compounds screened, about 820 (0.21%) were called active. Inconclusive results (about 3%) are left out. This is one part of a sample in which actives are shown more often than they occur. Calls follow the shape of the dose curve; as a rule, active = well fitted inhibition curve with a large enough effect; inconclusive = small, poorly fitted or top-dose-only effect, or another doubt; inactive = no such curve, though single readings can be large or run the other way. Some compounds were tested as several samples or in several runs, with calls that do not always agree. Non-standard residues stand in square brackets, D forms with d. Residues, ends and D or L forms follow the SMILES beside them. Groups on a side chain read outwards from the residue. *: point of attachment. X1 = CCC(C)C(N)C1=NC(C(=O)*)CS1; Orn = NCCC[CH](N)C(=O)O

These molecules were tested against Histone acetyltransferase KAT2A (Homo sapiens) (UniProt Q92830) (assay: qHTS Assay for Inhibitors of GCN5L2). Conditions: GCN5L2 HAT assay, ThioGlo1 CoA-SH fluorescence; series mostly up to 58.9 µM.
Histone acetyltransferase KAT2A (Homo sapiens), sequence (Q92830 whole entry, looked up): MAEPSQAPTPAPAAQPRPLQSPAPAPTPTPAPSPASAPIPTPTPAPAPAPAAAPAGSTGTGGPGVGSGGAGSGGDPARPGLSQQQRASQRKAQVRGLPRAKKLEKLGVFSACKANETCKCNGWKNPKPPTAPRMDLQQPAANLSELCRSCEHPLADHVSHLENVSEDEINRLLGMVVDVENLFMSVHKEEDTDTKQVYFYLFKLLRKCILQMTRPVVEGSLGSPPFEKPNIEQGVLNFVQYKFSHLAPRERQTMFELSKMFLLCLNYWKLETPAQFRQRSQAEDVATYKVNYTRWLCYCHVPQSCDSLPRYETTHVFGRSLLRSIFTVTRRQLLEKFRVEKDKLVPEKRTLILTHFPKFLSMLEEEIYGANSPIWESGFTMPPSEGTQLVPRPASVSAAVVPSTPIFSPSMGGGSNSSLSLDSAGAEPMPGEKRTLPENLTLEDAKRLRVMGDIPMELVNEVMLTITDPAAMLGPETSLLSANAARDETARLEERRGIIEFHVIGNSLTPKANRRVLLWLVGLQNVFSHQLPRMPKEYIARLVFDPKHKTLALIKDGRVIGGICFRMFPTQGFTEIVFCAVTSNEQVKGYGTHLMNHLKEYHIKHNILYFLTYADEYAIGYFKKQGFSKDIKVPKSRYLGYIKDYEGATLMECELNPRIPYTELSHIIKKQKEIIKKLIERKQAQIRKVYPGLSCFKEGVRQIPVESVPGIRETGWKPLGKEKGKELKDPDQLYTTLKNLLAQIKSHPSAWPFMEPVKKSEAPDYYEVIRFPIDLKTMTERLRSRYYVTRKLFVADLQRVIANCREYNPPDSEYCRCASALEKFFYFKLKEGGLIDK
From the text: Histone acetyltransferase (HAT) enzymes transfer a […] group from acetyl-coenzyme A to the epsilon-amino group of conserved lysine residues of N-terminal histone tails. Acetylation results in charge neutralization of this positively charged amino acid, decreasing interactions with the […] backbone and making the DNA more accessible for transcription. HATs have been recognized as an emerging drug target for treatment of cancer, diabetes, asthma, chronic obstructive pulmonary disease, cardiac disease, and viral infection. Protein identified with HAT activity include the […] like 2 (GCN5L2, a.ka. Histone acetyltransferase KAT2A) which acetylates histone H3 at Lys9, 14, 18, 13, and to lesser extent histones H4 and H2B. This activates transcription of the gene by modulating chromatin structure and installing the acetyllysine recognition mark for bromodomain-containing coactivator proteins.
A quantitative high throughput screen was developed to identify small molecule inhibitors. The assay is based on the principle that it measures formation of reduced CoA with the pro-fluorescent maleimide derivative ThioGlo1 that becomes fluorescent upon reaction with the free thiol of CoA.
A large number of artifacts are expected in this primary screen, compounded by the assay format (fluorescent artifacts) and by the high top concentration tested for each substance. This BioAssay data deposition should be used with caution, and counterscreen and secondary assay validation is essential since very few actives from the primary screen are expected to be true inhibitors of GCN5L2.
[2] Yasgar, et al. Compound Management for Quantitative High-Throughput Screening. JALA. 2008 Apr;13(2):79-89.
[3] Inglese, et al. Quantitative high-throughput screening: a titration-based approach that efficiently identifies biological activities in large chemical libraries. Proc Natl Acad Sci. 1;103(31):11473-8. 2006. PMID: 16864780
NIH Molecular Libraries Probe Production Network [MLPCN]
NIH Chemical Genomics Center [NCGC]
Structural Genomics Consortium (SGC)
To each well of a 1,536w plate, 3ul of GCN5L2 (final concentration 20nM, in 50mM HEPES, 0.1mM EDTA (pH 7.5), 0.01% Tween-20 buffer) are added using a Kalypsys dispenser. Only buffer is added to some wells as a control. A Kalypsys pin-tool transferred 23nl of library compound solution in DMSO to each well, as well as the control inhibit garcinol. . Following a 15 min incubation of enzyme with compounds at room temperature, 1ul mixture of ThioGlo1 (50uM final), H3(1-25) peptide (75uM final), and Acetyl-CoA (70uM final) is added. Plates are read immediately on the ViewLux (PerkinElmer) (Ex340nm/Em540nm) for a 0 min read, incubated for 20 min at room temperature, and read again on the ViewLux with the same settings. The initial read was carried out to identify compounds that are potentially fluorescent.
% is scaled to controls: 0 for no effect and ±100 for the full control effect; potency is read from the fitted curve at half-maximal effect.

Potency, active:
O=C(c1cccnc1)N(c1cc2sc(=O)oc2c2ccccc12)S(=O)(=O)c1ccccc1 31.6 µM
O=c1[nH]c(=S)[nH]c2[nH]c(=S)[nH]c12 4.47 µM and 3.55 µM
CC1C(=O)Nc2ccc(S(=O)(=O)N3CCN(c4ccccc4F)CC3)cc2NC1=O (stereo not drawn) 39.8 µM
O=Cc1c(Nc2ccccc2Cl)nc2ccccn2c1=O 22.4 µM
COCCNC(=O)Nc1ccc2nc(-c3ccco3)c(-c3ccco3)nc2c1 17.8 µM

Potency, inactive and 12.6 µM (active):
O=C1OCCN1C(=O)[C@H]1[C@H](c2ccc(Cl)cc2)C(c2cccc(Cl)c2)=NN1c1ccc(Br)cc1

Potency, inactive:
Cc1ccc(S(=O)(=O)N2CCN(C(=O)c3ccccc3-c3nc4ccccc4s3)CC2)c(C)c1
O=C1C(c2ccccn2)=[N+]([O-])c2ccccc21
COc1ccc(NC(=O)COCc2cc(-c3ccco3)on2)cc1
COc1c2c(cc3occ(-c4ccc5c(c4)OCO5)c(=O)c13)OC(C)(C)C=C2
Cc1nc2cnc(N3CCNCC3)nc2n(CCc2ccccc2)c1=O
Cc1ccccc1NC(=O)c1cnn(-c2ccccc2)c1NC(=O)c1ccco1
O=C1NS(=O)(=O)c2ccccc21
Nc1nc2nc(Cl)[nH]c2c(=O)[nH]1
CCCCC/C=C\C/C=C\CCCCCCCCCC(=O)O
O=C(c1ccco1)N1CCC[C@@]2(CCN(c3ccccc3)C2)C1
O=C(c1cc(C(F)(F)F)cc(C(F)(F)F)c1)N1CCC[C@@]2(CCN(c3ccccn3)C2)C1
COc1ccc(C(=O)N2CCC3(CCCN(C(c4ccccc4)c4ccccc4)C3)CC2)cc1
CC1CC2C3CCC4=CC(=O)C=C[C@]4(C)[C@@]3(F)[C@@H](O)C[C@]2(C)[C@@]1(O)C(=O)CO (stereo partly drawn)
O=c1cc(-c2ccccc2)n2c(SCc3ccccc3)nnc2[nH]1
NNc1nnc(NN)c2ccccc12
NCCCNCCCCN(CCCN)/[N+]([O-])=N/O
COc1ccc(N2CCN(S(=O)(=O)c3ccc(-c4coc(C)n4)cc3)CC2)cc1
COC(=O)CC1C(C)(C)C(OC(C)=O)C2CC3=C4CC(=O)OC(c5ccoc5)[C@]4(C)CCC3[C@@]1(C)C2=O (stereo partly drawn)
COc1ccc2[nH]cc(CCNc3nc(-c4cccc(NS(C)(=O)=O)c4)nc4ccccc34)c2c1
Cc1ccc(CC2(O)CCN(CCOc3ccc(O)cc3)CC2)cc1
CC(C)(O)CCC(O)[C@@](C)(O)C1CC[C@]2(O)C3=CC(=O)C4CC(O)C(O)C[C@]4(C)C3CC[C@]12C (stereo partly drawn)
CC1O[C@@H](Oc2c(-c3ccc(O)c(O)c3)oc3cc(O)cc(O)c3c2=O)C(O)C(O)C1O (stereo partly drawn)
O=C(c1csnn1)N1CCC2(CC1)CN(c1ncccn1)C2
O=C(c1ccc(S(=O)(=O)N2CCCC2)cc1)N1CCN(c2ccccc2F)CC1
COC(=O)N1CCC2(CCCN(c3ccncc3)C2)CC1
CCCCCCn1nnc2sc(-c3ccccc3)cc2c1=O
Cc1cc2oc(=O)cc(-c3ccccc3)c2c(C)c1/C=C/c1ccc(F)cc1
COc1ccccc1-c1cc(NCc2cccs2)ncn1
CC(C)(C)C(=O)Nc1ccc(-c2cn3cccnc3n2)cc1
CC(C)=CCN1CCC2(CCc3ccccc32)CC1
COCC(=O)N1CCC2(CCCN(c3ccccc3)C2)CC1
N#CCCn1c(=O)c(-c2cc(F)cc(F)c2)nc2cnc(Oc3ccccc3)nc21
COc1ccc(CC(N)C(=O)NC2C(O)[C@H](n3cnc4c(N(C)C)ncnc43)O[C@@H]2CO)cc1 (stereo partly drawn)
O=c1c(-c2cc(F)cc(F)c2)nc2cnc(Oc3ccccc3)nc2n1C[C@H]1CCCO1
CC(=O)N(c1ccc2oc(=O)sc2c1)S(=O)(=O)c1ccc(C)cc1
O=C(Nc1cccc(F)c1)N1CC2(CCN(C(=O)c3cnccn3)CC2)C1
CC(C)c1ccc(Cn2c(COc3ccccc3)nc3ccccc32)cc1
CCC(C)C(N)C1=NC(C(=O)NC(CC(C)C)C(=O)NC(CCC(=O)O)C(=O)NC(C(=O)NCCCCC2NC(=O)C(CC(N)=O)NC(=O)C(CC(=O)O)NC(=O)C(Cc3cnc[nH]3)NC(=O)C(Cc3ccccc3)NC(=O)C(C(C)CC)NC(=O)C(CCCN)NC2=O)C(C)CC)CS1 (stereo not drawn) (cyclo(DNK([Ile-Glu-Leu-X1])[Orn]IFH); configuration not given here)
CC(=O)NC(=O)c1ccccc1O
NCCCCC(N)C(=O)O (stereo not drawn)
CC(C)C(NS(=O)(=O)c1ccc(-c2ccc(Br)cc2)cc1)C(=O)O (stereo not drawn)
COc1ccccc1CCn1c(=O)c(-c2cn(C)c3ccccc23)nc2cncnc21
Cc1cc(N(C)C)nc(Cl)n1
C=C1C(=O)C23C(O)C1CCC2[C@]12COC3(O)C(O)C1C(C)(C)CC[C@H]2O (stereo partly drawn)
C[C@@H](O)[C@@H]1NC(=O)[C@H](CCCCN)NC(=O)[C@H](Cc2c[nH]c3ccccc23)NC(=O)[C@H](Cc2ccccc2)NC(=O)[C@H](Cc2ccccc2)NC(=O)[C@H](CC(N)=O)NC(=O)[C@H](CCCCN)NC(=O)[C@@H](NC(=O)[C@@H]2CCCN2)CSSC[C@@H](C(=O)N[C@@H](CCCCN)C(=O)O)NC(=O)[C@H](CO)NC(=O)[C@H](CO)NC(=O)[C@H](Cc2ccccc2)NC1=O
O=c1cc(-c2ccc(O)cc2)oc2c([C@@H]3O[C@H](CO)[C@@H](O)[C@H](O)[C@H]3O)c(O)cc(O)c12

Activity change, negative = inhibition, inactive:
CC(C)[C@H]1CC[C@@H](C)C[C@H]1O 5.9% [at 0.501 µM]
